± gives the standard deviation.
How the values were obtained:
Conditions in all cases: modulator concentration 10 µM
[1] = tested on: RAW-Dual (murine macrophage reporter line); assay: NF-kB reporter (SEAP) activity fold change vs agonist alone; higher = enhanced NF-kB activity
Summary of the method: (§1)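 In 384-well plates holding 50 000 RAW-Dual murine macrophage reporter cells per well, compound at 10 μM final was pre-incubated for 1 hour at 37 °C, after which a PRR agonist was added overnight. Supernatant SEAP read with QUANTI-Blue at 620 nm absorbance reported NF-κB, and Lucia luciferase read with QUANTI-Luc luminescence reported IRF. Fold change values come from dividing each reporter signal by the mean of agonist-only control wells on the same plate, averaged over replicate plates with propagated errors.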

[2] = tested on: RAW-Dual (murine macrophage reporter line); assay: IRF reporter (Lucia luciferase) activity fold change vs agonist alone; higher = enhanced IRF activity
Summary of the method: as §1

[3] = tested on: RAW-Dual (murine macrophage reporter line); assay: viability score (confluency relative to resting cells, overnight) (fraction); higher = more viable, active = viable (0.7 or more)
Summary of the method: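 Confluency was the readout: RAW-Dual macrophages were imaged with IncuCyte after an overnight exposure to compound at 10 μM final. IncuCyte software produced two masks over all imaged wells. The viability score expresses confluency against resting cells, and both masks had to exceed 70% of resting cells for a compound to meet the cutoff.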

[4] = agonist: CpG ODN 1826 0.5 ug/mL

For `CCN(CC)CC(=O)Nc1c(C)cccc1C.Cl`, which NF-kB reporter [1, 4] is on record?
Its NF-kB reporter is 1.03 ± 0.079.

And the NF-kB reporter ([1]; agonist: LPS 0.1 ug/mL)?
The NF-kB reporter was 0.968 ± 0.063.

And the NF-kB reporter ([1]; agonist: MPLA […])?
Its NF-kB reporter is 1.03 ± 0.051.

And the IRF reporter ([2]; agonist: 3'3'-cGAMP 10 ug/mL)?
The IRF reporter was 0.89 ± 0.075.

What about the IRF reporter ([2]; agonist: LPS 0.1 ug/mL) of the same molecule?
The IRF reporter was 0.927 ± 0.039.

And the IRF reporter ([2]; agonist: MPLA […])?
Its IRF reporter is 0.865 ± 0.11.

And the viability score [3]?
Its viability score is 0.997 (active).

Which NF-kB reporter [1, 4] does the source give for `COc1ccc(C(=O)NCc2ccc(OCCN(C)C)cc2)cc1OC.Cl` here?
Its NF-kB reporter is 0.988 ± 0.15.

What about the NF-kB reporter ([1]; agonist: LPS 0.1 ug/mL) of the same molecule?
The NF-kB reporter was 1.05 ± 0.079.

What about the NF-kB reporter ([1]; agonist: MPLA […]) of the same molecule?
Its NF-kB reporter is 0.925 ± 0.059.

What about the IRF reporter ([2]; agonist: 3'3'-cGAMP 10 ug/mL) of the same molecule?
Its IRF reporter is 0.88 ± 0.027.

What about the IRF reporter ([2]; agonist: LPS 0.1 ug/mL) of the same molecule?
Its IRF reporter is 1.21 ± 0.1.

What about the IRF reporter ([2]; agonist: MPLA […]) of the same molecule?
Its IRF reporter is 1.08 ± 0.085.

What about the viability score [3] of the same molecule?
Its viability score is 0.994 (active).

With `O=C(O)C1C(c2ccccc2)C(C(=O)OCc2ccccc2)C1c1ccccc1` (stereo unspecified) as the molecule, how does the NF-kB reporter [1, 4] read?
Its NF-kB reporter is 0.926 ± 0.089.

And the NF-kB reporter ([1]; agonist: LPS 0.1 ug/mL)?
The NF-kB reporter was 1.09 ± 0.062.

And the NF-kB reporter ([1]; agonist: MPLA […])?
Its NF-kB reporter is 1.05 ± 0.079.

What about the IRF reporter ([2]; agonist: 3'3'-cGAMP 10 ug/mL) of the same molecule?
The IRF reporter was 1.03 ± 0.078.

What about the IRF reporter ([2]; agonist: LPS 0.1 ug/mL) of the same molecule?
Its IRF reporter is 1.24 ± 0.087.

And the IRF reporter ([2]; agonist: MPLA […])?
Its IRF reporter is 1.03 ± 0.076.

What about the viability score [3] of the same molecule?
Its viability score is 1.01 (active).

Which results are given for `O=C(NCCN1CCOCC1)c1ccccc1Br`?
NF-kB reporter [1, 4]: 0.967 ± 0.081; NF-kB reporter ([1]; agonist: LPS 0.1 ug/mL): 1.13 ± 0.089; NF-kB reporter ([1]; agonist: MPLA […]): 0.952 ± 0.035; IRF reporter ([2]; agonist: 3'3'-cGAMP 10 ug/mL): 1.02 ± 0.15; IRF reporter ([2]; agonist: LPS 0.1 ug/mL): 1.13 ± 0.12; IRF reporter ([2]; agonist: MPLA […]): 0.897 ± 0.18; viability score [3]: 0.997 (active)

What does the source list for `CCOc1ccc2nc(N(CCCN(C)C)C(=O)c3ccc(Br)s3)sc2c1.Cl`?
NF-kB reporter [1, 4]: 0.164 ± 0.014; NF-kB reporter ([1]; agonist: LPS 0.1 ug/mL): 0.836 ± 0.076; NF-kB reporter ([1]; agonist: MPLA […]): 0.855 ± 0.13; IRF reporter ([2]; agonist: 3'3'-cGAMP 10 ug/mL): 0.406 ± 0.1; IRF reporter ([2]; agonist: LPS 0.1 ug/mL): 1.14 ± 0.071; IRF reporter ([2]; agonist: MPLA […]): 0.533 ± 0.083; viability score [3]: 0.0434 (inactive)

What does the source list for `N[C@@H]1CONC1=O`?
NF-kB reporter [1, 4]: 0.988 ± 0.074; NF-kB reporter ([1]; agonist: LPS 0.1 ug/mL): 0.913 ± 0.14; NF-kB reporter ([1]; agonist: MPLA […]): 0.959 ± 0.037; IRF reporter ([2]; agonist: 3'3'-cGAMP 10 ug/mL): 0.929 ± 0.092; IRF reporter ([2]; agonist: LPS 0.1 ug/mL): 1.05 ± 0.094; IRF reporter ([2]; agonist: MPLA […]): 1.06 ± 0.082; viability score [3]: 1 (active)

For `Brc1ccc(Cn2c(CN3CCCC3)nc3ccccc32)cc1`, which NF-kB reporter [1, 4] is on record?
The NF-kB reporter was 0.679 ± 0.17.

What about the NF-kB reporter ([1]; agonist: LPS 0.1 ug/mL) of the same molecule?
Its NF-kB reporter is 1.05 ± 0.092.

And the NF-kB reporter ([1]; agonist: MPLA […])?
Its NF-kB reporter is 1.07 ± 0.08.

What about the IRF reporter ([2]; agonist: 3'3'-cGAMP 10 ug/mL) of the same molecule?
The IRF reporter was 0.775 ± 0.029.

And the IRF reporter ([2]; agonist: LPS 0.1 ug/mL)?
Its IRF reporter is 1.12 ± 0.18.

What about the IRF reporter ([2]; agonist: MPLA […]) of the same molecule?
Its IRF reporter is 1.16 ± 0.22.

What about the viability score [3] of the same molecule?
Its viability score is 0.957 (active).

`CC12CCC3c4ccc(O)cc4CCC3C1CCC2OC(=O)CCC1CCCC1` (stereo unspecified) was tested. Which NF-kB reporter [1, 4] did it give?
The NF-kB reporter was 1.02 ± 0.093.

What about the NF-kB reporter ([1]; agonist: LPS 0.1 ug/mL) of the same molecule?
Its NF-kB reporter is 0.997 ± 0.09.

What about the NF-kB reporter ([1]; agonist: MPLA […]) of the same molecule?
The NF-kB reporter was 0.867 ± 0.082.

What about the IRF reporter ([2]; agonist: 3'3'-cGAMP 10 ug/mL) of the same molecule?
Its IRF reporter is 0.969 ± 0.03.

And the IRF reporter ([2]; agonist: LPS 0.1 ug/mL)?
The IRF reporter was 1.15 ± 0.15.

And the IRF reporter ([2]; agonist: MPLA […])?
The IRF reporter was 1.21 ± 0.14.

What about the viability score [3] of the same molecule?
Its viability score is 0.98 (active).

Which NF-kB reporter [1, 4] does the source give for `Cl.N=C(N)NC(=O)c1nc(Cl)c(N)nc1N` here?
The NF-kB reporter was 1.2 ± 0.18.

And the NF-kB reporter ([1]; agonist: LPS 0.1 ug/mL)?
Its NF-kB reporter is 1.15 ± 0.22.

What about the NF-kB reporter ([1]; agonist: MPLA […]) of the same molecule?
The NF-kB reporter was 0.891 ± 0.063.

What about the IRF reporter ([2]; agonist: 3'3'-cGAMP 10 ug/mL) of the same molecule?
Its IRF reporter is 0.984 ± 0.03.

What about the IRF reporter ([2]; agonist: LPS 0.1 ug/mL) of the same molecule?
The IRF reporter was 1.4 ± 0.25.

What about the IRF reporter ([2]; agonist: MPLA […]) of the same molecule?
Its IRF reporter is 1.3 ± 0.12.

And the viability score [3]?
The viability score was 0.988 (active).

`CC(C)(O)CNc1nc(Nc2ccnc(C(F)(F)F)c2)nc(-c2cccc(C(F)(F)F)n2)n1` was tested. Which NF-kB reporter [1, 4] did it give?
The NF-kB reporter was 1.13 ± 0.37.

What about the NF-kB reporter ([1]; agonist: LPS 0.1 ug/mL) of the same molecule?
The NF-kB reporter was 1.19 ± 0.079.

What about the NF-kB reporter ([1]; agonist: MPLA […]) of the same molecule?
The NF-kB reporter was 1.12 ± 0.087.

And the IRF reporter ([2]; agonist: 3'3'-cGAMP 10 ug/mL)?
Its IRF reporter is 1.01 ± 0.053.

What about the IRF reporter ([2]; agonist: LPS 0.1 ug/mL) of the same molecule?
Its IRF reporter is 1.3 ± 0.19.

And the IRF reporter ([2]; agonist: MPLA […])?
The IRF reporter was 1.54 ± 0.15.

What about the viability score [3] of the same molecule?
The viability score was 0.999 (active).

How did the NF-kB reporter [1, 4] turn out when `Br.Cc1nc(C)c(-c2csc(Nc3cccc(C(=O)O)c3)n2)s1` was run?
The NF-kB reporter was 0.754 ± 0.067.

And the NF-kB reporter ([1]; agonist: LPS 0.1 ug/mL)?
Its NF-kB reporter is 0.883 ± 0.082.

What about the NF-kB reporter ([1]; agonist: MPLA […]) of the same molecule?
The NF-kB reporter was 1.08 ± 0.11.

And the IRF reporter ([2]; agonist: 3'3'-cGAMP 10 ug/mL)?
Its IRF reporter is 0.882 ± 0.048.

What about the IRF reporter ([2]; agonist: LPS 0.1 ug/mL) of the same molecule?
Its IRF reporter is 1.36 ± 0.087.

And the IRF reporter ([2]; agonist: MPLA […])?
Its IRF reporter is 1.56 ± 0.13.

And the viability score [3]?
Its viability score is 1 (active).

How did the NF-kB reporter [1, 4] turn out when `COc1ccc(S(=O)(=O)NCc2ccnc(-c3ccncc3)c2)cc1Cl` was run?
The NF-kB reporter was 0.831 ± 0.098.

What about the NF-kB reporter ([1]; agonist: LPS 0.1 ug/mL) of the same molecule?
Its NF-kB reporter is 1.06 ± 0.1.

What about the NF-kB reporter ([1]; agonist: MPLA […]) of the same molecule?
The NF-kB reporter was 0.964 ± 0.16.

And the IRF reporter ([2]; agonist: 3'3'-cGAMP 10 ug/mL)?
The IRF reporter was 0.388 ± 0.02.

And the IRF reporter ([2]; agonist: LPS 0.1 ug/mL)?
Its IRF reporter is 0.969 ± 0.07.

And the IRF reporter ([2]; agonist: MPLA […])?
Its IRF reporter is 1.11 ± 0.11.

And the viability score [3]?
The viability score was 0.999 (active).

`O=c1c(-c2ccccc2)coc2cc(O)ccc12` was tested. Which NF-kB reporter [1, 4] did it give?
Its NF-kB reporter is 1.2 ± 0.089.

What about the NF-kB reporter ([1]; agonist: LPS 0.1 ug/mL) of the same molecule?
The NF-kB reporter was 1.09 ± 0.11.

And the NF-kB reporter ([1]; agonist: MPLA […])?
Its NF-kB reporter is 1.13 ± 0.049.

What about the IRF reporter ([2]; agonist: 3'3'-cGAMP 10 ug/mL) of the same molecule?
The IRF reporter was 0.886 ± 0.051.

And the IRF reporter ([2]; agonist: LPS 0.1 ug/mL)?
Its IRF reporter is 1 ± 0.11.

What about the IRF reporter ([2]; agonist: MPLA […]) of the same molecule?
The IRF reporter was 0.973 ± 0.097.

And the viability score [3]?
The viability score was 1 (active).
